The source of these data is ChEMBL document CHEMBL3988442, “University of Dundee, Small-Polar-MMV Screening Library” (2021).

For one assay, the system named is Trypanosoma cruzi. Nature of the assay: Trypanosoma cruzi phosphomannomutase and mannose-1-phosphate guanylyltransferase assay. On the set-up: scale not given: direction of the effect not stated beside the values. The settings on record: 10 µM. Type of assay: functional.
For the compound `CN(Cc1ccsc1)C(=O)c1cccc(S(=O)(=O)NC(C)(C)C)c1`, the Percent Effect is 3%.
As for `Clc1snnc1CN1CCCCC1Cn1cncn1` (stereo not given), the Percent Effect was -2.17%.
Consider `O=C(CC1CC1)N1CCC2(CC1)CN(c1ncccn1)CCO2`, for which the Percent Effect is -6.89%.
`CC(C)c1noc(CCC(=O)NC(C)c2nnc3n2CCCCC3)n1` (stereo not given): the Percent Effect is -1.47%.
On to `CC1c2ncc(COc3cccnc3)n2CCN1C(=O)Cc1ccco1` (stereo not given), for which the Percent Effect was -2.36%.
Same read-out and setting: as for `COc1cccc(CN(C)S(=O)(=O)N2CCOCC2)c1`, the figure is 2.63%.
Take `Cc1ccc(S(=O)(=O)NC2CNC(=O)C2)cc1C` (stereo not given): the Percent Effect worked out at 0.588%.
In the case of `COCC(O)CN(C)C(=O)NC1CCN(Cc2ccccn2)CC1` (stereo not given), the Percent Effect worked out at 4.31%.
With `O=C(NCc1ccco1)[C@H]1C[C@H]2OCC[C@H]2N(S(=O)(=O)C2CC2)C1`, the Percent Effect is -2.7%.
`Cc1ncsc1CN1C[C@@H](OCC2CC2)[C@H]2OCCC[C@H]21`: the Percent Effect came out at 4.79%.
As to `COc1ccc(C2Nc3ccccc3C3=NCCCN32)cc1OC` (stereo not given), the Percent Effect was -0.787%.
Regarding `O=C(NC[C@]12COC[C@H]1CN(Cc1nccs1)C2)N1CCCC1`, the Percent Effect was -4.52%.
With `CC(C)c1cc(NC(=O)c2ccc(NC3CC3)nc2)[nH]n1`, the Percent Effect was found to be 8.24%.
`O=C(c1cnc(C2CC2)s1)N1CCCC(n2cccn2)C1` (stereo not given): the Percent Effect is -7.26%.
In the case of `O=C1N(c2ccc(Br)cc2)Cc2nc(=O)[nH]n21`, the Percent Effect stood at 1.38%.
For the compound `COc1ccc(C(=O)N(Cc2cnn(C)c2)C(C)C)cc1Br`, the Percent Effect was determined as 6.44%.
Regarding `CCCc1cc(C(=O)N(C)Cc2cccc3ncccc23)n(C)n1`, the Percent Effect was 3.25%.
Consider `Cc1nc(CN2C[C@@H]3CN(C(=O)C4CC4)C[C@@H]3C2=O)cs1`, for which the Percent Effect was -5.57%.
In the case of `Cc1ccc(NC(=O)NCCCc2n[nH]c(N)c2C#N)cc1`, the Percent Effect is -3.12%.
Consider `CS(=O)(=O)NCC(=O)NC1CCc2nccn2C1` (stereo not given), for which the Percent Effect is -7.69%.
For the compound `CCCN(CC(=O)NC)C(=O)c1ccc(-c2ccsc2)nc1C`, the Percent Effect amounted to 4.76%.
Still for that read-out and setting: as for `Cc1ccc(C(=O)N2CCc3c(CNS(C)(=O)=O)cncc3C2)o1`, the figure is -6.37%; as for `Cc1cnn(CCC(=O)N2CCOC(c3nc(C(C)(C)C)n[nH]3)C2)c1` (stereo not given), -3.6%; as for `COc1cc(C)nc(N2CCN(C(=O)c3ccccc3C)CC2)n1`, 8.4%.
Regarding `COCC1CC2(CCN(C(=O)c3cccn3C)CC2)CN1C(C)C` (stereo not given), the Percent Effect came to 1.37%.
As to `Cc1cc(C(=O)N2C[C@@H]3COC[C@]3(c3nnc(C4CC4)o3)C2)on1`, the Percent Effect came out at 1.16%.
The same measure, in the same setting: to `CCOc1nnc(CN2CCC(N(C)Cc3noc(C)n3)C2)s1` (stereo not given) belongs -9.06%; to `Cc1cnc(CN(C)C2CCN(CC(=O)Nc3c(C)n[nH]c3C)C2)o1` (stereo not given), -9.54%; to `CNC(=O)C1CCN(C(=O)CCn2cccn2)CC1`, -4.92%.
As for `COCCNC(=O)[C@@H]1CC[C@@H]2[C@@H](CCN2Cc2cnn(C)c2)O1`, the Percent Effect is -0.386%.
On the same count and under the same terms, to `Cc1cc(C)n(CC2CCCN2C(=O)CCCc2ccccn2)n1` (stereo not given) belongs -3.76%.
For the compound `Cc1nccc(-c2cccc(NCC(=O)N3CCNC3=O)c2)n1`, the Percent Effect came out at 6.82%.
With `O=C(c1cnco1)N1CCCC(Cc2cccc3ncccc23)C1` (stereo not given), the Percent Effect was 7.51%.
As to `O=C(NCC(=O)N1CCCCC1)c1ccc(Cl)cc1I`, the Percent Effect is 8.49%.
Turning to `Cc1cncc(C2CCCN(C(=O)c3scnc3C)C2)n1` (stereo not given), the Percent Effect was 0.395%.
Same read-out and setting: as for `COC1CCN(C(=O)Cc2csc(-c3ncccn3)n2)CC1`, the figure is 6.96%.
On to `CC(C)Cc1noc(CN2CCOC(Cn3cncn3)C2)n1` (stereo not given), for which the Percent Effect is -6.22%.
As for `Cc1nc(C)n(C2CCCN(C(=O)c3ccccc3C)C2)n1` (stereo not given), the Percent Effect is -0.881%.
On to `CCCc1ncc(C(=O)N2CCOC(c3nc(C)n[nH]3)C2)s1` (stereo not given), for which the Percent Effect is -6.46%.
As to `Cc1ccsc1[C@@H]1CCN(C(=O)c2cc3ccccc3[nH]2)C[C@H]1O`, the Percent Effect was -6.51%.

The next assay deals with T1, Arginase-2, mitochondrial (Homo sapiens) (UniProt P78540).
T1 sequence (whole entry): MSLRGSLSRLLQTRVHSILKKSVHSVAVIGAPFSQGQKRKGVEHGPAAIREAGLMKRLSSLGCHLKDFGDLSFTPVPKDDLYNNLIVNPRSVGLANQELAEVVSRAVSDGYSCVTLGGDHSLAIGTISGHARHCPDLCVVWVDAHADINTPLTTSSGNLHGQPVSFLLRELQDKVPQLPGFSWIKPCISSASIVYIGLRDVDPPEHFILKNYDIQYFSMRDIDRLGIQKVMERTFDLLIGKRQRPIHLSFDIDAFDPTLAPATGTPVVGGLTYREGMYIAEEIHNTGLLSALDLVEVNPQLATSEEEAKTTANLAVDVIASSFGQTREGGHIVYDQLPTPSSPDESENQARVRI
Nature of the assay: in vitro enzyme assay to detect the production of urea directly proportional to the activity of Arginase II. The assay is classed as functional. On the set-up: scale not given: in the data most compounds retested in dose-response had high values. To be noted: 33.3 µM.
`CN(Cc1ccsc1)C(=O)c1cccc(S(=O)(=O)NC(C)(C)C)c1`: the Percent Effect was -3.56%.
Still for that read-out and setting: to `Clc1snnc1CN1CCCCC1Cn1cncn1` (stereo not given) belongs 2.66%; to `O=C(CC1CC1)N1CCC2(CC1)CN(c1ncccn1)CCO2`, -5.83%.
As to `CC(C)c1noc(CCC(=O)NC(C)c2nnc3n2CCCCC3)n1` (stereo not given), the Percent Effect was -2.23%.
For the compound `CC1c2ncc(COc3cccnc3)n2CCN1C(=O)Cc1ccco1` (stereo not given), the Percent Effect is -3.7%.
For `COc1cccc(CN(C)S(=O)(=O)N2CCOCC2)c1`, the Percent Effect was -10.7%.
With `Cc1ccc(S(=O)(=O)NC2CNC(=O)C2)cc1C` (stereo not given), the Percent Effect amounted to 1.82%.
With `COCC(O)CN(C)C(=O)NC1CCN(Cc2ccccn2)CC1` (stereo not given), the Percent Effect was -2.85%.
Take `O=C(NCc1ccco1)[C@H]1C[C@H]2OCC[C@H]2N(S(=O)(=O)C2CC2)C1`: the Percent Effect was -26.7%.
With `Cc1ncsc1CN1C[C@@H](OCC2CC2)[C@H]2OCCC[C@H]21`, the Percent Effect was -0.248%.
Regarding `COc1ccc(C2Nc3ccccc3C3=NCCCN32)cc1OC` (stereo not given), the Percent Effect was -1.63%.
Consider `O=C(NC[C@]12COC[C@H]1CN(Cc1nccs1)C2)N1CCCC1`, for which the Percent Effect is -7.92%.
In the case of `CC(C)c1cc(NC(=O)c2ccc(NC3CC3)nc2)[nH]n1`, the Percent Effect is -6.05%.
On to `O=C(c1cnc(C2CC2)s1)N1CCCC(n2cccn2)C1` (stereo not given), for which the Percent Effect was -5.61%.
For the compound `O=C1N(c2ccc(Br)cc2)Cc2nc(=O)[nH]n21`, the Percent Effect is -1.58%.
Regarding `COc1ccc(C(=O)N(Cc2cnn(C)c2)C(C)C)cc1Br`, the Percent Effect is -2.52%.
On to `CCCc1cc(C(=O)N(C)Cc2cccc3ncccc23)n(C)n1`, for which the Percent Effect is -19.3%.
As for `Cc1nc(CN2C[C@@H]3CN(C(=O)C4CC4)C[C@@H]3C2=O)cs1`, the Percent Effect is 4.78%.
`Cc1ccc(NC(=O)NCCCc2n[nH]c(N)c2C#N)cc1`: the Percent Effect stood at 1.9%.
Still for that read-out and setting: as for `CS(=O)(=O)NCC(=O)NC1CCc2nccn2C1` (stereo not given), the figure is 1.56%.
`CCCN(CC(=O)NC)C(=O)c1ccc(-c2ccsc2)nc1C`: the Percent Effect stood at 36.2%.
Turning to `Cc1ccc(C(=O)N2CCc3c(CNS(C)(=O)=O)cncc3C2)o1`, the Percent Effect is -55%.
On to `Cc1cnn(CCC(=O)N2CCOC(c3nc(C(C)(C)C)n[nH]3)C2)c1` (stereo not given), for which the Percent Effect is -0.883%.
Regarding `COc1cc(C)nc(N2CCN(C(=O)c3ccccc3C)CC2)n1`, the Percent Effect was -13.2%.
Still for that read-out and setting: as for `COCC1CC2(CCN(C(=O)c3cccn3C)CC2)CN1C(C)C` (stereo not given), the figure is -1.67%; as for `Cc1cc(C(=O)N2C[C@@H]3COC[C@]3(c3nnc(C4CC4)o3)C2)on1`, -46.4%.
As for `CCOc1nnc(CN2CCC(N(C)Cc3noc(C)n3)C2)s1` (stereo not given), the Percent Effect is 5.04%.
On to `Cc1cnc(CN(C)C2CCN(CC(=O)Nc3c(C)n[nH]c3C)C2)o1` (stereo not given), for which the Percent Effect was 6.84%.
Regarding `CNC(=O)C1CCN(C(=O)CCn2cccn2)CC1`, the Percent Effect stood at 5.73%.
As to `COCCNC(=O)[C@@H]1CC[C@@H]2[C@@H](CCN2Cc2cnn(C)c2)O1`, the Percent Effect is -43.5%.
The same measure, in the same setting: to `Cc1cc(C)n(CC2CCCN2C(=O)CCCc2ccccn2)n1` (stereo not given) belongs 2.68%; to `Cc1nccc(-c2cccc(NCC(=O)N3CCNC3=O)c2)n1`, -1.44%; to `O=C(c1cnco1)N1CCCC(Cc2cccc3ncccc23)C1` (stereo not given), 0.696%.
With `O=C(NCC(=O)N1CCCCC1)c1ccc(Cl)cc1I`, the Percent Effect was 0%.
Regarding `Cc1cncc(C2CCCN(C(=O)c3scnc3C)C2)n1` (stereo not given), the Percent Effect is -2.09%.
Still for that read-out and setting: to `COC1CCN(C(=O)Cc2csc(-c3ncccn3)n2)CC1` belongs 3.83%.
For the compound `CC(C)Cc1noc(CN2CCOC(Cn3cncn3)C2)n1` (stereo not given), the Percent Effect worked out at 4.25%.
With `Cc1nc(C)n(C2CCCN(C(=O)c3ccccc3C)C2)n1` (stereo not given), the Percent Effect was found to be 7.37%.
For `CCCc1ncc(C(=O)N2CCOC(c3nc(C)n[nH]3)C2)s1` (stereo not given), the Percent Effect was 7.1%.
`Cc1ccsc1[C@@H]1CCN(C(=O)c2cc3ccccc3[nH]2)C[C@H]1O`: the Percent Effect is -0.442%.
